Assay results reported in PubChem BioAssay AID2320 (National Center for Advancing Translational Sciences (NCATS), 2010).
Inconclusive results are not listed. Where a call stands in place of a potency, no number is given. Calls of active or inactive are those of the source. Calls come from the whole dose curve.

Test: A qHTS for Small Molecule Inhibitors of Shiga Toxin (Confirmatory); note: nearly all actives have a fitted effect of over 75% in size
Details: Cell-based Shiga toxin protection reporter assay; series mostly up to 38.3 µM
Potency is the fitted concentration of half-maximal effect.

SMILES | Potency
Cc1ccc(-c2csc(NC(=O)c3ccc(C)o3)n2)cc1 | 0.0318 µM (active)
COc1ccccc1NC(=O)CSc1nnc(-c2ccco2)n1Cc1ccco1 | inactive
CC(C)(C)C(=O)Cn1ncc(N2CCOCC2)c(Br)c1=O | 22.5 µM (active)
OC1C[N+]2(CCCCC2)C1 | inactive
CCOC(=O)C1=C(C)NC(=O)NC1c1ccc(OCC(=O)Nc2ccccc2)c(OC)c1 (stereo not drawn) | inactive
COc1ccccc1NC(=O)Nc1cc(F)ccc1F | 20 µM (active)
CCOC(=O)C1(CCCc2ccccc2)CCN(C(=O)CCn2cncn2)CC1 | inactive
Cc1nn(-c2ccc(C(=O)O)cc2)c2c1C(=O)CC(C)(C)C2 | inactive
Cc1nn(C2CCCCC2)c(N)c1-c1ccccc1 | inactive
COc1ccccc1C(=O)CSc1nccn1C | 28.3 µM (active)
N=c1c(S(=O)(=O)c2ccc(Cl)cc2)cc2c(=O)n3ccccc3nc2n1C1CCCCC1 | inactive
NS(=O)(=O)c1cc(C(=O)NCC2CCCCC2)ccc1Cl | inactive
COc1ccc(C(=O)CSc2nnc(C(CO)NC(=O)c3ccc(OC)cc3)n2C)cc1 (stereo not drawn) | inactive
Cc1cc(C)n(-c2nc3c(c(=O)[nH]c(=O)n3C)n2Cc2cccc(Br)c2)n1 | inactive
CN(C)C(CNC(=O)CCC(=O)c1ccc(Br)cc1)c1ccccc1 (stereo not drawn) | inactive
COc1ccccc1C(=O)Nc1ccc(N2CCN(C(C)=O)CC2)cc1 | inactive
CCOC(=O)N1CCN(S(=O)(=O)c2ccc(C(=O)NNc3nc4c(C)cc(C)cc4s3)cc2)CC1 | 0.04 µM (active)
CCCCOC(=O)c1ccc(N=Nc2c(C)c(C#N)c(O)[nH]c2=O)cc1 | 15.9 µM (active)
